Screens: PubChem, National Center for Advancing Translational Sciences (NCATS)
Hits are enriched below; roughly 5.7% of the tested compounds scored in any of these assays.
HT1080NT lethal: kills 2HG-producing HT-1080-NT fibrosarcoma cells; actives 1.6% (n = 360,000); Potency, µM (doses to about 46.1 µM), without a hit: top-dose activity, negative = less viability, usual class: cytotoxic; HT-1080-NT fibrosarcoma viability, CellTiter-Glo ATP luminescence, 48 h;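 further: NT is the 2HG producing partner of a matched IDH1 knockdown line; 0% = DMSO-treated cells and -100% = media-only wells without cells; nearly all actives have a fitted effect of over 55% in size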
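750 cells/well, RPMI + 5% FBS; 2 h settle, compound pin-transfer, 48 h at 37 degrees C. CellTiter-Glo 10 min RT, luminescence. Normalized to DMSO and media-only wells.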
KB-V1 cytotox: kills drug-selected multidrug resistant KB-V1 cells. KB-V1 MDR cells viability, CellTiter-Glo, 72 h. Potency, µM (doses to about 46.1 µM), actives largely listed as cytotoxic. actives 3.4% (n = 400,000); further: nearly all actives have a fitted effect of over 60% in size
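Cells of the MDR subline KB-V1 are plated, dosed with compound at multiple concentrations, and incubated 72 h at 37 degrees C; CellTiter-Glo is then added and luminescence read after 10 min.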
HT1080 IDH1KD tx: HT-1080 IDH1 knockdown cell toxicity (counter line); Potency, µM (top dose mostly 46.1 µM), without a hit: top-dose activity, negative = toxicity, actives largely listed as cytotoxic; actives 2% (n = 360,000); HT-1080 IDH1 knockdown viability, ATP luminescence, 48 h;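 further: 0% = DMSO wells and -100% = cell-free medium wells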
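Assay cells: HT-1080 with IDH1 knockdown, 750 per well, RPMI/5% FBS. Exposure: 48 h at 37 °C following 2 h pre-incubation. Read: CellTiter-Glo luminescence; fitted concentration-response, curve class assigned.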
KB-3-1 cytotox: KB-3-1 parental cell cytotoxicity; KB-3-1 viability, CellTiter-Glo ATP luminescence, 72 h; Potency, µM (doses to about 46.1 µM), hits mostly cytotoxic; actives 1.4% (n = 400,000); AID 1347075; further: nearly all actives have a fitted effect of over 60% in size
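Viability of parental KB-3-1 cells, measured by CellTiter-Glo luminescence, followed a 72 h incubation at 37 °C with pinned compounds in phenol-red-free DMEM containing 10% FBS.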
* = called active by the depositor; i = inactive; ? = inconclusive; / = no result shown; [ ] = dose if it differs, or a comment. The call rests on the fitted dose curve; in most records, active means well fitted curve in the direction sought with a large enough effect; inconclusive means small, poorly fitted or top-dose-only effect, or another doubt; inactive means no such curve, though single readings can be large; an effect the other way counts as inactive or inconclusive. Unless noted, on the % scale 0 is the no-effect control and ±100 the full control effect; potency means the concentration at half of the fitted maximal effect.

SMILES | HT1080NT lethal | KB-V1 cytotox | HT1080 IDH1KD tx | KB-3-1 cytotox
CC(C)(C)c1ccc(C2CC2C(=O)N/N=C\c2cc3ccccc3nc2Cl)cc1 (configuration not stated) | 9% | 10µM* | 4% | i
N#CC1(NC(=O)Cn2ncc(Cl)c(Cl)c2=O)CCCCC1 | 5.8µM* | i | 9.2µM* | ?
O=C(CCC1CCCC1)Nc1ccc(C(=O)NCc2cccnc2)cc1 | 5.2µM* | i | 6.5µM* | i
Cc1nc2ccccc2c2oc(C(=O)NCc3ccccn3)cc12 | -1% | 2.6µM* | -18% | i
Cc1cc(=O)[nH]c(SCCc2ccccc2)n1 | 7% | 12µM* | 6% | 16µM*
Cc1cccc(/C=C(\c2nc3ccccc3[nH]2)S(=O)(=O)c2ccccc2)c1 | 9.2µM* | 18µM* | 9.2µM* | 4.1µM*
O=C(Nc1ccc(N2CCN(C(=O)c3ccco3)CC2)c(Cl)c1)c1cc2ccccc2o1 | ? | i | 15µM* | ?
O=C(NCc1ccco1)c1cc(-c2ccc3c(c2)OCO3)on1 | 2.2µM* | i | ? | i
Cc1cc(NC(=O)NC(=O)c2ccccc2NC(=O)CN(C)C)ccc1Oc1ncc(Br)cn1 | ? | 2.1µM* | ? | 2.9µM*
COc1cc(C(=O)NCC(c2cccs2)N(C)C)cc(Cl)c1OC(C)C (configuration not stated) | -7% | 7.3µM* | -18% | i
Cc1onc(C(=O)Nc2cccc(C(F)(F)F)c2)c1[N+](=O)[O-] | 5% | i | -2% | i
Cc1ccc(NC(=O)CN2C(=O)CCc3cc(S(=O)(=O)N4CCOCC4)ccc32)cc1N(C)C | / | ? | / | i
O=C(N/N=C/c1sc(=O)[nH]c1-[n+]1ccccc1)c1ccccc1[O-] | 10% | i | 10% | i
CCCc1nn(C)c(C(=O)Nc2ccc3ccccc3c2)c1Cl | 5% | i | 10% | i
Cc1ccc(-c2nnc(SCC(=O)N/N=C/c3c(C)nn(-c4ccccc4)c3C)n2-c2ccccc2)cc1 | 3% | 15µM* | -22% | ?
CC(C)Oc1ccccc1C1CC(=O)Nc2cc3c(cc21)OCO3 (configuration not stated) | 3.7µM* | 1.3µM* | 1.8µM* | 2.6µM*
Cc1ccc(NC(=O)Cc2nn(C)c(=O)c3ccccc23)cc1F | ? | 2.1µM* | ? | 7.3µM*
COc1ccc(-c2noc(-c3ccc(Cl)cc3[N+](=O)[O-])n2)cc1OC | 9% | 18µM* | -1% | i
COc1ccc(-c2nnc(SCC(=O)NC3CCCC3)nc2-c2ccc(OC)c(OC)c2)cc1OC | / | i | / | i
O=C(CSc1nnc(-c2ccncc2)n1-c1ccccc1)Nc1ccc(Br)cc1 | / | i | / | i
Cc1ccc(-c2csc(NC(=O)CN3CC(C)OC(C)C3)n2)cc1 (configuration not stated) | ? | ? | ? | 23µM*
O=C(NCc1ccc(F)cc1)c1cc(C2CCCN(C(=O)c3ccc4ccccc4c3)C2)on1 (configuration not stated) | -9% | i | -19% | i
CCCCCn1cc2c(c1-c1ccc(Cl)cc1)c(=O)n(C)c(=O)n2C | / | i | / | i
O=C(CSc1ccc2c(c1)OCCO2)NCCc1ccc(Cl)cc1Cl | 0% | 18µM* | -2% | i
CCOC(=O)N1CCN(c2ccc(S(=O)(=O)N(Cc3ccccc3)Cc3ccccc3)cn2)CC1 | -5% | 5.8µM* | -7% | i
SMILES | HT1080NT lethal | KB-V1 cytotox | HT1080 IDH1KD tx | KB-3-1 cytotox
CCOc1ccc(CCNC(=O)Cn2c(-c3cccs3)cc3ccccc32)cc1 | / | i | / | i
Nc1ccc(C(=O)NN2C(=O)[C@H](Cl)C2c2ccc(Cl)cc2)cc1 (some centres not stated) | ? | ? | 18µM* | ?
Cc1ccc(CNC(=O)COC(=O)c2ccccc2OCC(=O)Nc2ccc(Br)cc2)cc1 | -4% | / | -4% | /
CC(Oc1ccc(C#N)cc1)C(=O)N1CC=C(c2ccccc2)CC1 (configuration not stated) | ? | 13µM* | ? | 16µM*
OC(c1ccccc1)(c1nc(-c2cc3ccccc3o2)cs1)C(F)(F)F (configuration not stated) | 16µM* | ? | ? | 23µM*
COc1ccccc1-c1nnc2sc(COc3ccc(Cl)cc3Cl)nn12 | -7% | 18µM* | -2% | ?
COc1ccccc1N1CCN(c2ccc(-c3nc(-c4ccccc4)no3)cc2[N+](=O)[O-])CC1 | / | i | / | i
CCCSc1nnc2[nH]c(=O)cc(N)n12 | 9% | ? | 15% | i
CCOc1ccc(OCC)c(NC(=O)C2CCCN(c3ncccn3)C2)c1 (configuration not stated) | 3% | i | -3% | i
Cc1cc(C(Br)(Br)Br)nc2ccccc12 | / | i | / | i
Cc1ccc(S(=O)(=O)Nc2ccc(O)c(Sc3ncn[nH]3)c2)cc1 | 14% | i | 4% | i
CN(Cc1ccc(F)cc1)C(=O)C(Cc1ccccc1)NC(=O)c1ccccc1 (configuration not stated) | -4% | 10µM* | 1% | i
CC(=O)N1CCN(C(=O)c2cccc(S(=O)(=O)N3CCN(c4ccccc4)CC3)c2)CC1 | 7% | i | -4% | i
CCOc1ncccc1C(=O)Nc1ccccc1C(=O)NCc1ccc2c(c1)OCO2 | -5% | 5.2µM* | -15% | i
NC(Cc1ccc(Cl)cc1)c1csc(Nc2ccc(C(=O)NCCCO)cn2)n1 (configuration not stated) | 15µM* | i | ? | i
Cc1cccc(N/C=C/c2onc(C)c2[N+](=O)[O-])c1 | -7% | i | -5% | ?
O=S(=O)(N(Cc1ccccc1)[C@H](CO)Cc1ccccc1)N(Cc1ccccc1)[C@H](CO)Cc1ccccc1 | -5% | i | -4% | i
O=C(O)c1cccc(-c2csc(C(O)(c3ccccc3)C(F)(F)F)n2)c1 (configuration not stated) | 17% | i | 5% | i
Cc1ccc(-c2csc(NC(=O)C3CCN(S(=O)(=O)c4cccs4)CC3)n2)cc1 | -12% | 9.2µM* | ? | 6.5µM*
Nc1ccc2c(c1)C(=O)N(c1ccc3ccccc3c1)C2=O | / | i | / | i
Cc1ccc(S(=O)(=O)ON2C(=O)c3ccccc3C2=O)c(C)c1 | ? | i | ? | i
Cc1ccc(CSc2nnc(-c3cccs3)n2C)cc1 | 0% | i | -9% | i
CN(C)S(=O)(=O)c1ccc(NC(=O)/C=C/c2ccccc2Cl)cc1 | -12% | 15µM* | -27% | i
O=C(CSc1ccccn1)Nc1ccc2c(c1)C(=O)c1ccccc1C2=O | ? | ? | 21µM* | i
O=C1C(c2cc(=O)c3ccccc3[nH]2)=C(O)c2ccccc21 | -26% | i | -28% | i
SMILES | HT1080NT lethal | KB-V1 cytotox | HT1080 IDH1KD tx | KB-3-1 cytotox
Oc1c(CNc2ccccc2)cc(COCc2ccccc2)c2cccnc12 | / | i | / | i
CCOC(=O)/C(C#N)=C1/C=CN(Cc2ccccc2)C=N1 | ? | 13µM* | -3% | i
O=C(Nc1cc(=O)[nH]c(=O)[nH]1)c1cc(Cl)ccc1Cl | ? | ? | 3.3µM* | 4.1µM*
CC(C)C(=O)c1cn(CC(=O)NCc2ccco2)c2ccccc12 | 6% | i | 13% | i
COc1ccc(SCc2cc(=O)c3cc(Cl)ccc3[nH]2)cc1 | / | i | / | i
CCCc1cc(-c2nc(N)ncc2-c2ccc3c(c2)OCCCO3)c(O)cc1OC | -25% | 2.9µM* | ? | i
NC(=O)c1c(NC(=O)CSc2nc3c(c(C(F)(F)F)n2)CCc2ccccc2-3)sc2c1CCCC2 | -3% | i | -11% | i
